The source of these data is PubChem BioAssay AID492999 (Johns Hopkins Ion Channel Center, 2010).

In all, about 1,700 compounds went through this assay and about 1,100 (65%) were called active.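 How the source made its calls: active means duplicate-averaged calcium response above the buffer-only control mean plus 5 SD of those controls; inactive means the rest.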 So high a share suggests a set chosen from earlier hits. The list is a sample of the results.

The nature of the test: enhanced carbachol calcium response, M3R/RGS4 cells, RGS4 inhibitor project, cell-based, validation screen, HEK293 M3R/RGS4, calcium flux (AID 492999).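 On calcium response: integrated fluorescence ratio F max minus min over baseline F0; higher response in RGS4-induced cells means RGS4 inhibition.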 As to conditions: HEK293 M3R/RGS4, carbachol calcium Fluo-4 fluorescence, at 10 µM, carbachol added at its EC20; stronger effect = higher value, 0 = buffer wells, 100 = carbachol control.
For the compound `CCOC(=O)C1CCN(C(c2cc3cc(C)cc(C)c3[nH]c2=O)c2nnnn2C2CCCCC2)CC1` (centres undefined), the calcium response was 18% (active). Take `O=C(NCCCc1ccccc1)C1CCC(CNc2c(N3CCCCC3)c(=O)c2=O)CC1` (centres undefined): the calcium response result was “inactive”. For the compound `COc1cc(/C=C2/SC(=S)N(Cc3ccccc3)C2=O)cc(OC)c1O`, the calcium response result was “inactive”. Regarding `O=C(O)c1ccc2c(c1)C(=O)N(c1ccc(/C=C/C(=O)c3ccccc3)cc1)C2=O`, the calcium response was 93% (active). For the compound `Brc1ccc(-c2csc(N/N=C/c3cccnc3)n2)cc1`, the calcium response was 7.5% (active). With `Cc1ccc(/C=C2\CCn3c2nc2cc(C(=O)O)ccc2c3=O)c(C)c1`, the calcium response is 52% (active). In the case of `CNCC(O)c1ccc(O)c(O)c1` (centres undefined), the calcium response is 21.5% (active).

For `O=[N+]([O-])/C=C/c1ccc2c(ccn2Cc2ccccc2)c1`, the calcium response was 56.5% (active). For the compound `Cc1ccc(Nc2nc(N)nc(CN3CCN(Cc4ccccc4)CC3)n2)cc1Cl`, the calcium response entry is “inactive”. With `CCOc1ccc(NC(=O)C/C(C)=N/NC(=O)Cc2cccs2)cc1`, the calcium response result is “inactive”. In the case of `CC(C)c1nc(SCC(=O)Nc2cccc(C(=O)O)c2)c2c3c(sc2n1)CCCC3`, the calcium response was 27.5% (active). `O=C(O)C(c1ccccc1)N1C(=O)/C(=C\c2ccc(-c3cccc(Cl)c3)o2)SC1=S` (centres undefined): the calcium response is 13.5% (active). Turning to `CS(=O)(=O)N(CC(O)Cn1c2ccccc2c2ccccc21)c1cccc2ccccc12` (centres undefined), the calcium response is 14.5% (active). For `CC(C)Cc1nc(Nc2ccc(S(=O)(=O)N3CCCC3)cc2)c2nnn(Cc3ccccc3)c2n1`, the calcium response result was “inactive”. `Cc1ccc(Sc2cc(N3CCOCC3)nc(-c3ccccc3)n2)cc1`: the calcium response is 28% (active). For the compound `Cc1nc(Nc2ccc(S(=O)(=O)N3CCCC3)cc2)c2nnn(Cc3ccccc3)c2n1`, the calcium response entry is “inactive”.

For `CCc1ccc2oc(-c3ccc(N)cc3)nc2c1`, the calcium response was 17% (active). In the case of `O=C(/C=C/c1ccc(Cl)c([N+](=O)[O-])c1)c1ccc(O)cc1`, the calcium response was 22% (active). As for `CNc1nc(Nc2ccc(C)c(Cl)c2)nc(N)c1[N+](=O)[O-]`, the figure is 6% (active); as for `Cc1ccc(SC(CC(=O)c2ccc(C(C)(C)C)cc2)C(=O)O)cc1` (centres undefined), “inactive”.

As to `Cc1ccc(C)c(Cn2nnc3c(=O)[nH]c(C(=O)Nc4ccc(F)cc4)nc32)c1`, the calcium response was 56.5% (active). As to `Cc1ccc(S/C(=N\S(=O)(=O)c2ccc(Cl)cc2)c2ccccc2)cc1`, the calcium response result was “inactive”. As for `COc1ccc(S(=O)(=O)Nc2ccc(O)c(Sc3nc4ccccc4s3)c2)cc1`, the calcium response was 23% (active). As to `C#CCOc1ccc(/C=C2/C(=O)NN(c3ccccc3)C2=O)cc1OC`, the calcium response was 9% (active). As for `C#CCOc1ccc(/C=C2/C(=O)ON=C2C)cc1OCC`, the figure is 16% (active); as for `CCn1c(O)c(N=NC2=NC(=O)CS2)c2cc(C)ccc21`, “inactive”.

Regarding `COc1ccc(C(C[N+](=O)[O-])n2nc(C)cc2C)cc1` (centres undefined), the calcium response is 10% (active). As to `CCCCC1S/C(=N/N=C/c2cccs2)NC1=O` (centres undefined), the calcium response is 18% (active).

For the compound `Cc1cc(C)nc(S/C=C/C(=O)c2ccccc2)n1`, the calcium response is 19.5% (active). As to `COCCCNC(=S)N(CCN(C)C)Cc1cc2cc3c(cc2[nH]c1=O)OCCO3`, the calcium response entry was “inactive”.

`CC(=O)Nc1ccc(S(=O)(=O)Nc2nc(-c3ccc(C(C)(C)C)cc3)cs2)cc1`: the calcium response was 19.5% (active). Regarding `O=C(CCN1CCc2ccccc2C(O)(c2ccccc2)C1)c1ccc2c(c1)OCCO2` (centres undefined), the calcium response was 100% (active). On to `C[C@H](NC(=O)c1nc[nH]c1C(=O)NCC(=O)OC(C)(C)C)c1ccccc1`, for which the calcium response was 13% (active). `COc1ccc(-c2csc(Nc3ccc(O)cc3)n2)cc1`: the calcium response is 10% (active). As for `O=C(Nc1ccccc1)OCc1cc(-c2ccc(Cl)cc2)on1`, the entry is “inactive”; as for `O=C1NC(c2ccc(-c3ccccc3[N+](=O)[O-])o2)C(C(=O)c2ccc(Cl)cc2)C(O)(C(F)(F)F)N1` (centres undefined), 18.5% (active); as for `O=C(Nc1ccc(Cl)cc1)OCc1cc(-c2ccccc2)on1`, “inactive”.

In the case of `CCOC(=O)[C@@H]1[C@H]2COc3ccc(Br)cc3[C@H]2N2C(=O)N(c3ccc(Cl)cc3)C(=O)[C@@]12C`, the calcium response entry is “inactive”. As to `COC(=O)C1CCN(C(=O)c2cc(=O)[nH]c3ccccc23)CC1`, the calcium response result is “inactive”. As for `COc1ccc(OC)c(S(=O)(=O)N2CCCC(C(=O)N3CCC(C(N)=O)CC3)C2)c1` (centres undefined), the calcium response entry was “inactive”. Take `CCc1nnc(NS(=O)(=O)c2ccc(N=Cc3c(C)[nH]n(-c4ccc(C)cc4)c3=O)cc2)s1`: the calcium response result is “inactive”. As for `COc1ccc(/C=C/C(=O)c2ccc(OC)cc2O)cc1`, the entry is “inactive”; as for `COc1cc(Br)cc(/C=N/c2ncn[nH]2)c1O`, 8% (active). On to `O=C(/C=C/c1ccc(Cl)c([N+](=O)[O-])c1)c1cccnc1`, for which the calcium response is 9% (active).

With `C=C(C)C(=O)O[C@H]1C/C(C)=C\C(=O)/C=C(\C)[C@H](O)[C@@H]2OC(=O)C(=C)[C@@H]21`, the calcium response is 26.5% (active). As for `COc1cc(/C=C2/C(=O)NN(c3cccc(Cl)c3)C2=O)cc(Br)c1O`, the figure is 30.5% (active). Consider `C=CCOc1ccc(/C=C2/C(=O)ON=C2C)cc1OCC`, for which the calcium response is 14.5% (active).

In the case of `Cc1nc(-c2ccccc2)sc1C(=O)/C=C/c1ccccc1`, the calcium response is 10% (active).

For `COc1ccc(/C(O)=C2/C(=O)C(=O)N(c3nc(C)c(C)s3)C2c2ccco2)cc1` (centres undefined), the calcium response entry was “inactive”. For `Oc1ccc(-c2[nH]ncc2-c2nc3ccccc3s2)c(O)c1`, the calcium response is 12% (active).

Turning to `Cn1c(-c2ccco2)nc2cc3ccccc3cc21`, the calcium response entry is “inactive”. `Cc1ccc(NC(=O)c2c(NC(=O)CCC(=O)O)sc3c2CCCCC3)cc1`: the calcium response result was “inactive”. For the compound `c1ccc(C[C@H]2CNCCN2CCC23CC4CC(CC(C4)C2)C3)cc1`, the calcium response was 26.5% (active). Consider `O=C(O)c1ccc2c(=O)n3c(nc2c1)/C(=C/c1ccc(Cl)c([N+](=O)[O-])c1)CC3`, for which the calcium response entry was “inactive”. On to `CCOC(=O)C1=NN(c2ccc(Cl)cc2)/C(=C/C2=NCCc3cc(OC)c(OC)cc32)S1`, for which the calcium response was 10.5% (active). On to `O=S(=O)(Nc1nccs1)c1ccc2c(c1)OCCO2`, for which the calcium response entry was “inactive”.

With `Cc1c(NC(=O)c2coc(=O)c(Br)c2)c(=O)n(-c2ccccc2)n1C`, the calcium response is 24.5% (active). Take `O=[N+]([O-])c1c(NCCO)cc(Sc2nc3ccccc3s2)c2nonc12`: the calcium response result is “inactive”.

On to `O=C1c2ccccc2NC(c2ccc(-c3cccc(Cl)c3)o2)N1O` (centres undefined), for which the calcium response was 24.5% (active). Take `CCCCOC(=O)CNc1nnc(SCC(=O)OCC)[nH]c1=O`: the calcium response was 63.5% (active). Regarding `COc1ccccc1C1C(C#N)=C(N)Oc2c1c(-c1ccccc1)nn2-c1ccccc1` (centres undefined), the calcium response is 34.5% (active). Regarding `Cc1nn(C(C)C(=O)N2CCOCC2)c(=O)c2nn(-c3ccccc3)c(C)c12` (centres undefined), the calcium response result is “inactive”. For `COC(=O)Cn1cc(/C=C/[N+](=O)[O-])c2ccccc21`, the calcium response is 33.5% (active). Regarding `CCOc1ccc(/C=N/NC(=O)CSc2ccccn2)cc1O`, the calcium response result is “inactive”. Take `CCc1ccc(C2C(C#N)=C(N)N(N3CCOCC3)C3=C2C(=O)CC(C)(C)C3)s1` (centres undefined): the calcium response entry is “inactive”.

Regarding `O=C(COC(=O)c1cccc(Br)c1)Nc1cccc2c1C(=O)c1ccccc1C2=O`, the calcium response entry is “inactive”. For the compound `C1=C(N2CCOCC2)/C(=C/c2nc3ccccc3[nH]2)CC1`, the calcium response is 49% (active).

As to `Oc1ccc(/C=N/Nc2ccc(C(F)(F)F)cn2)cc1O`, the calcium response was 16.5% (active). On to `Cc1nn2c(=O)cc(COC(=O)c3ccc(NC(=O)C(C)(C)C)cc3)nc2s1`, for which the calcium response entry is “inactive”. As for `O=C1Nc2ccc(Br)cc2/C1=N/N=C/C1=C(N2CCOCC2)C(=C\c2ccccc2)/CC1`, the figure is 18.5% (active); as for `Cc1cc(-c2n[nH]c(=S)n2/N=C/C(Br)=C/c2ccccc2)n[nH]1`, 18% (active).

For the compound `Nc1ccccc1SC(C[N+](=O)[O-])c1ccccc1` (centres undefined), the calcium response was 38.5% (active). `CCC(c1nnnn1Cc1ccco1)N(Cc1cc2cc(OC)ccc2[nH]c1=O)C1CCCCC1` (centres undefined): the calcium response entry is “inactive”. For `O=C(/C=C/Sc1ncn[nH]1)c1ccc(Cl)cc1`, the calcium response was 45.5% (active). Consider `Cc1ccsc1/C=N/n1c(=S)[nH]nc(C)c1=O`, for which the calcium response is 22.5% (active). For the compound `C=CCSc1nc2c(c(=O)[nH]1)C(C(C)C)C(C#N)=C(N)O2` (centres undefined), the calcium response is 26% (active).

Consider `COc1ccc(NCc2nnc(SCc3ccccc3)n2-c2ccc(OC)cc2)cc1`, for which the calcium response result is “inactive”. Regarding `COc1cc2c(cc1O)C(SC)=NC(C)(C)C2`, the calcium response was 26.5% (active). As to `Nc1cccc(-c2cc(-c3ccccc3)nc(-c3cccc(N)c3)n2)c1`, the calcium response was 13.5% (active).
